Measured values reported in PubChem BioAssay (NCI).
The panel holds about 83,000 compounds, 20% with a hit somewhere; the sample as a whole holds those more often.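 Testing used 96-well plates and a 48-hour single-concentration exposure. Example: -40 means 40% of the starting cells died.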 Active and inactive are the calls of the source. How the source made its calls: active means growth percent below 10; inactive means the rest.

Key:
Test in all cases: NCI-60 one-dose screen, 48 h (100 = growth as untreated, 0 = no growth, -100 = all killed)
Details in all cases: 10 µM unless noted
[1] = tested on: NCI-H23 lung
[2] = tested on: NCI-H226 lung
[3] = tested on: NCI-H322M lung
[4] = tested on: HOP-62 NSCLC
[5] = tested on: HOP-92 NSCLC
[6] = tested on: NCI-H522 lung
[7] = tested on: A549/ATCC NSCLC
[8] = tested on: 786-0 renal
[9] = tested on: COLO 205 colon
[10] = tested on: NCI-H460 lung

Measured: growth

COc1cc2c(cc1[N+](=O)[O-])-c1ccc([N+](=O)[O-])cc1/C2=N\O
inactive: [1] 88.2% | [2] 66% | [3] 113% | [4] 110% | [5] 100% | [6] 51.2% | [7] 83.5% | [8] 79.6% | [9] 79.6%

Clc1ccc(N2N=C(c3cccc(Nc4ccncc4)c3)CC2c2ccc3c(c2)OCO3)cc1 (centres undefined)
active: [9] -52.8%
inactive: [1] 83.6% | [2] 82.5% | [3] 68.6% | [4] 42.4% | [5] 47.9% | [6] 57.2% | [7] 36.4% | [8] 56.9%

Cc1[nH]c(C(=O)Nc2ccccc2OCc2cccc(C(=O)NCCN)c2)c(Cl)c1Cl
inactive: [1] 78% | [2] 87.8% | [3] 81.9% | [4] 69.2% | [5] 84.6% | [6] 80.9% | [7] 63.8% | [8] 33.9% | [9] 68.7%

FC(F)(F)Oc1cccc(-c2cc(NCCCCCCNc3cc(-c4cccc(OC(F)(F)F)c4)nc4ccc(N5CCCC5)cc34)c3cc(N4CCCC4)ccc3n2)c1
active: [1] -19.9% | [3] -79.3% | [4] -14% | [5] -23.9% | [6] -49.5% | [7] -75% | [8] -83.4% | [9] -51.9%
inactive: [2] 68.5%

CC(C)CCSc1nc(NNC(N)=O)c(C#N)c(-c2ccccc2)n1
inactive: [1] 91.3% | [2] 96.6% | [3] 106% | [4] 105% | [5] 86.1% | [6] 97.4% | [7] 106% | [8] 75.2% | [9] 121%

CC[N+](CC)(CCCC(C)[N+]1(Cc2ccccc2)C(C)=CC=C1C)Cc1ccccc1 (centres undefined)
inactive: [1] 72.3% | [3] 96.7% | [4] 98.1% | [10] 97% | [5] 55.3% | [6] 75% | [7] 100% | [8] 99.5% | [9] 67.9%

COc1ccc(-c2c[nH]c(C(=O)O)c2-c2cc(OC)c3c(c2OC)OCO3)cc1
inactive: [1] 98.9% | [3] 95% | [4] 95.6% | [10] 102% | [5] 110% | [6] 97% | [7] 103% | [8] 104% | [9] 102%

COc1cc2oc(-c3cccc(C(=O)Nc4ccc(Cl)cc4)c3)cc(=O)c2c(OC)c1OC
active: [5] -2.18%
inactive: [1] 44.3% | [2] 36.5% | [3] 37% | [4] 12.8% | [6] 25.2% | [7] 23.6% | [8] 12% | [9] 18%

COc1ccccc1/C=N/NC1=NC2C(N1)N(C)C(=O)N2C (centres undefined)
inactive: [1] 100% | [2] 90.4% | [3] 95.5% | [4] 92% | [5] 93.5% | [6] 103% | [7] 102% | [8] 102% | [9] 101%

O=C(OCc1nc2nc(Cl)nc(N3CCOCC3)c2[nH]1)n1ccnc1
active: [2] -67.6% | [5] -66.7% | [6] -66% | [8] -81.4% | [9] -65.3%
inactive: [1] 40.7% | [3] 65.4% | [4] 30.4% | [7] 48.4%

Clc1cc(Cl)cc(N2N=C(c3cccc(Nc4ccncc4)c3)CC2c2ccc3c(c2)OCO3)c1 (centres undefined)
inactive: [1] 80.1% | [2] 83.9% | [3] 68.3% | [5] 57.9% | [7] 15.2% | [8] 91.7%
active: [4] -31.2% | [6] -5.89% | [9] -47.5%
